Among the data in ChEMBL document CHEMBL1961873, “Compounds: GSK PKIS; Assays: Nanosyn kinase panel” (2012) are inhibition values, retold here.

The target of assay [1] is Serine/threonine-protein kinase pim-2 (Homo sapiens) (UniProt Q9P1W9). To be noted: at 1 µM.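 Note: each value is a mean of the inhibition measurements against the kinase.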
Assay [2] deals with Serine/threonine-protein kinase pim-3 (Homo sapiens) (UniProt Q86V86). To be noted: at 0.1 µM.
For assay [3] the target is unchanged. Particulars: at 1 µM.
Assay [4] addresses T1, MAP kinase-activated protein kinase 5 (Homo sapiens) (UniProt Q8IW41).
T1 sequence (whole entry): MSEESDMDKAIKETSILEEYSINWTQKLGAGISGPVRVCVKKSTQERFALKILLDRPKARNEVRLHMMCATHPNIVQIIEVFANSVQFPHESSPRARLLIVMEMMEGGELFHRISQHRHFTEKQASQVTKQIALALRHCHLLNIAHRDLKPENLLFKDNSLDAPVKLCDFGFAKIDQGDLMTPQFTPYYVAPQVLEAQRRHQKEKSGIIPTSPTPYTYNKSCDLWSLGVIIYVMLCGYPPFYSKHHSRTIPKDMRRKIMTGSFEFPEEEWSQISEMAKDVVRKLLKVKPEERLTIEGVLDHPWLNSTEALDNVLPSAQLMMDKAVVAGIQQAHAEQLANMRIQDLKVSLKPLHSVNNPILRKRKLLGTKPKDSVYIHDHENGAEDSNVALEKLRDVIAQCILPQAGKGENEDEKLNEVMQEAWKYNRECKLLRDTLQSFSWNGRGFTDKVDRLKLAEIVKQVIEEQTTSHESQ
Particulars: at 0.1 µM.

Assay [5] concerns the target T1, MAP kinase-activated protein kinase 5 (Homo sapiens). To be noted: at 1 µM.
The target in assay [6] is Serine/threonine-protein kinase SIK1 (Homo sapiens) (UniProt P57059). Particulars: at 0.1 µM.
Serine/threonine-protein kinase SIK1 (Homo sapiens), sequence (P57059 whole entry): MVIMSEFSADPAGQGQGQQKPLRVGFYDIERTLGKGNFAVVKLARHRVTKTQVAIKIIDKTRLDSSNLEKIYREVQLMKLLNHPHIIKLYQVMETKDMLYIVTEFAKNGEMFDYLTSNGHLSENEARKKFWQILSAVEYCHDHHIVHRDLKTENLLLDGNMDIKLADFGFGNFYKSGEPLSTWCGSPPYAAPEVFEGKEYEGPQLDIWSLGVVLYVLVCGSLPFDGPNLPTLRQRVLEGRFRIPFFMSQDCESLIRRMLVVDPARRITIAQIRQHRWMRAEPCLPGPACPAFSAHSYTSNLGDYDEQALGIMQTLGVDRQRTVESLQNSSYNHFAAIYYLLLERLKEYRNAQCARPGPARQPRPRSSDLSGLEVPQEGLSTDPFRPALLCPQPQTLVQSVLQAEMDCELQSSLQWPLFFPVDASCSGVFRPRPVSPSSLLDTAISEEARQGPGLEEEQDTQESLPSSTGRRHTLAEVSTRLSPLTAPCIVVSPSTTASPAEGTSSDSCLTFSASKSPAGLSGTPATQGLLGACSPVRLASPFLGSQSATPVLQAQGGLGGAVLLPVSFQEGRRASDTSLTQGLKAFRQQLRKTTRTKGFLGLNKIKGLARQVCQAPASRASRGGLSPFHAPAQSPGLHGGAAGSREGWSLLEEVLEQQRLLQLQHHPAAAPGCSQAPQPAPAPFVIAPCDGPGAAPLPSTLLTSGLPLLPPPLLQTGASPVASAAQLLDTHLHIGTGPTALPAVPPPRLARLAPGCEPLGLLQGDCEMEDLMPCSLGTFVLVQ
Assay [7] shares this target. To be noted: at 1 µM.
Assay [8] addresses Serine/threonine-protein kinase SIK2 (Homo sapiens) (UniProt Q9H0K1). To be noted: at 0.1 µM.
Assay [9] shares this target. To be noted: at 1 µM.
Assay [10] addresses T2, Serine/threonine-protein kinase TBK1 (Homo sapiens) (UniProt Q9UHD2).
T2 sequence (whole entry): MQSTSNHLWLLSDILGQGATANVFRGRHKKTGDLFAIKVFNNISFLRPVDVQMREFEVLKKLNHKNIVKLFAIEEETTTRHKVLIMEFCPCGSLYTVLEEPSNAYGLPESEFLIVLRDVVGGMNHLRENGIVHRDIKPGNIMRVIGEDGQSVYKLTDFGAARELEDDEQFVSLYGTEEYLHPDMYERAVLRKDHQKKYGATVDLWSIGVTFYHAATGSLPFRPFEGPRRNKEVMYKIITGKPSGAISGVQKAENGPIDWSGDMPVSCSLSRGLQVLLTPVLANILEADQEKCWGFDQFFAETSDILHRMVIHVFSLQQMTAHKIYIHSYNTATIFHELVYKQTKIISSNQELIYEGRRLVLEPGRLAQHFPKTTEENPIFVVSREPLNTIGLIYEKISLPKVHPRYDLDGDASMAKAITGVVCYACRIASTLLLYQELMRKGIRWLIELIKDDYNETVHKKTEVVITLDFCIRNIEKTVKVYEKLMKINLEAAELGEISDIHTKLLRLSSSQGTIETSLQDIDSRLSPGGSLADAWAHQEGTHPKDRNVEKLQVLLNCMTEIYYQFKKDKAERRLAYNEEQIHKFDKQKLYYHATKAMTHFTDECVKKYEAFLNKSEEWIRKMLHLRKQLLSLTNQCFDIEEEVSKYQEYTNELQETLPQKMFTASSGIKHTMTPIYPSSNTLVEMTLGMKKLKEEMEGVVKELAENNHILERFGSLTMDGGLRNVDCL
Particulars: at 0.1 µM.

The target in assay [11] is T2, Serine/threonine-protein kinase TBK1 (Homo sapiens). Particulars: at 1 µM.
In assay [12] the target is T3, Testis-specific serine/threonine-protein kinase 1 (Homo sapiens) (UniProt Q9BXA7).
T3 sequence (whole entry): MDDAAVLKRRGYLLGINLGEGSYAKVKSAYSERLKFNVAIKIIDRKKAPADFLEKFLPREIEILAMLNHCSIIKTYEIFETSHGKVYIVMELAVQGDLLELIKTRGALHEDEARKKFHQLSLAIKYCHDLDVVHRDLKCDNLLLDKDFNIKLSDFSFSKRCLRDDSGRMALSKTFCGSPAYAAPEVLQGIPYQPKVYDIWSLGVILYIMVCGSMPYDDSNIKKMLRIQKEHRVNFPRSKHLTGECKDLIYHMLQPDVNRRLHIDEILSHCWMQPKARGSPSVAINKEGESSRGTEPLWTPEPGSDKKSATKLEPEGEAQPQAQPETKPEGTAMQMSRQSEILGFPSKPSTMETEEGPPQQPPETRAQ
To be noted: at 0.1 µM.

Assay [13] addresses T3, Testis-specific serine/threonine-protein kinase 1 (Homo sapiens). Particulars: at 1 µM.
The target of assay [14] is T4, Testis-specific serine/threonine-protein kinase 2 (Homo sapiens) (UniProt Q96PF2).
T4 sequence (whole entry): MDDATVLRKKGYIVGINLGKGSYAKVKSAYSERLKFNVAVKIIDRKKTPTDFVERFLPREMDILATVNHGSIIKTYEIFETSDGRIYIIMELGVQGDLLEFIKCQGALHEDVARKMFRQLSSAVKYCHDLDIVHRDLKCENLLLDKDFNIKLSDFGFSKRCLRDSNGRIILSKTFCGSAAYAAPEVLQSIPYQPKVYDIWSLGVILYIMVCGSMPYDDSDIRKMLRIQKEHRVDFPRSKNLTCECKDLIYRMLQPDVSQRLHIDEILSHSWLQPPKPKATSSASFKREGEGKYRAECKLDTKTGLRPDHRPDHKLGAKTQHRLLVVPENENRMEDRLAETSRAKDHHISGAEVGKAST
To be noted: at 0.1 µM.

The target of assay [15] is T4, Testis-specific serine/threonine-protein kinase 2 (Homo sapiens). Particulars: at 1 µM.
Assay [16] concerns the target Casein kinase I isoform alpha (Homo sapiens) (UniProt P48729). Particulars: at 0.1 µM.
For assay [17] the target is unchanged. Particulars: at 1 µM.
The target of assay [18] is Casein kinase I isoform gamma-1 (Homo sapiens) (UniProt Q9HCP0). To be noted: at 0.1 µM.
Casein kinase I isoform gamma-1 (Homo sapiens), sequence (Q9HCP0 whole entry, looked up, canonical isoform): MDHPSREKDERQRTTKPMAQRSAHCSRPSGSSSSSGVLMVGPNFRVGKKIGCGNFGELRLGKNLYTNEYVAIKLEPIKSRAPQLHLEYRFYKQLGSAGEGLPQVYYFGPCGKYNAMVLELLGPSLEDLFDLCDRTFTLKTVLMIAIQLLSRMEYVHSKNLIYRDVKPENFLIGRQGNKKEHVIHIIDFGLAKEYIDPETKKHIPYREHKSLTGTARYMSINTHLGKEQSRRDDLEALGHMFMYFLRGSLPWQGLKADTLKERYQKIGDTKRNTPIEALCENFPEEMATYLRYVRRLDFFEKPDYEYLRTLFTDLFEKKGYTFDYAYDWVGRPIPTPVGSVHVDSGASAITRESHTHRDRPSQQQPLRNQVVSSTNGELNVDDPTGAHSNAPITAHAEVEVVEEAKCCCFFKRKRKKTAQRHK
For assay [19] the target is unchanged. To be noted: at 1 µM.
In assay [20] the target is Casein kinase I isoform gamma-2 (Homo sapiens) (UniProt P78368). To be noted: at 0.1 µM.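 Note: values are mean inhibition figures reported as part of the GSK PKIS dataset.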
Casein kinase I isoform gamma-2 (Homo sapiens), sequence (P78368 whole entry, looked up, canonical isoform): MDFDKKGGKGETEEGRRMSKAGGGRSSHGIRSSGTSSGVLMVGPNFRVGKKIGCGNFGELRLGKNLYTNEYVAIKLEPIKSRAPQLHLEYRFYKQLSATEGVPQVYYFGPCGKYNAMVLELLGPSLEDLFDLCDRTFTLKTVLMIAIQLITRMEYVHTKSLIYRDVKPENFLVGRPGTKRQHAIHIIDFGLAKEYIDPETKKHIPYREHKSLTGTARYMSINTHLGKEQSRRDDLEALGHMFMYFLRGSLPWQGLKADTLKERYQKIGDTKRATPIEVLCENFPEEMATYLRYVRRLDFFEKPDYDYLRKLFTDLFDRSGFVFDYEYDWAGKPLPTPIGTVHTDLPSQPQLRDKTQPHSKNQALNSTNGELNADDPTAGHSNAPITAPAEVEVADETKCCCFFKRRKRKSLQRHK

Casein kinase I isoform alpha (Homo sapiens), sequence (P48729 2-337 limits assumed): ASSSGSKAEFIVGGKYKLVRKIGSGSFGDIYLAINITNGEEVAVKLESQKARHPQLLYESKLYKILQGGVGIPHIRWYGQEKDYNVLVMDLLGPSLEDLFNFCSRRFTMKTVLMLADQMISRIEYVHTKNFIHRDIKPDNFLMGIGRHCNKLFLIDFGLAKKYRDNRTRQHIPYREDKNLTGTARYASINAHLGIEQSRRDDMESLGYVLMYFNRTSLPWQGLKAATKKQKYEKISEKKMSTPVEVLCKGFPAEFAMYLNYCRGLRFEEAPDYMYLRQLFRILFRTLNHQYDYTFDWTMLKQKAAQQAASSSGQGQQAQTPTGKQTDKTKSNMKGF
Serine/threonine-protein kinase pim-2 (Homo sapiens), sequence (Q9P1W9 whole entry, looked up): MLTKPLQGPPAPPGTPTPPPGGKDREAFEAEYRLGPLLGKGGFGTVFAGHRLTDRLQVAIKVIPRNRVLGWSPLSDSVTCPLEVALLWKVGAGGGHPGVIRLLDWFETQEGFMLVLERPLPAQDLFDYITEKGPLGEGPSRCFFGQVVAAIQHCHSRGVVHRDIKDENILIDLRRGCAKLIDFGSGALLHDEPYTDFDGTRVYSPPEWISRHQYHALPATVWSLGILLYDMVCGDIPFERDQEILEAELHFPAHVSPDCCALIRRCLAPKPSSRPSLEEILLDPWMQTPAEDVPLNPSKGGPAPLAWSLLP
Serine/threonine-protein kinase SIK2 (Homo sapiens), sequence (Q9H0K1 whole entry, looked up): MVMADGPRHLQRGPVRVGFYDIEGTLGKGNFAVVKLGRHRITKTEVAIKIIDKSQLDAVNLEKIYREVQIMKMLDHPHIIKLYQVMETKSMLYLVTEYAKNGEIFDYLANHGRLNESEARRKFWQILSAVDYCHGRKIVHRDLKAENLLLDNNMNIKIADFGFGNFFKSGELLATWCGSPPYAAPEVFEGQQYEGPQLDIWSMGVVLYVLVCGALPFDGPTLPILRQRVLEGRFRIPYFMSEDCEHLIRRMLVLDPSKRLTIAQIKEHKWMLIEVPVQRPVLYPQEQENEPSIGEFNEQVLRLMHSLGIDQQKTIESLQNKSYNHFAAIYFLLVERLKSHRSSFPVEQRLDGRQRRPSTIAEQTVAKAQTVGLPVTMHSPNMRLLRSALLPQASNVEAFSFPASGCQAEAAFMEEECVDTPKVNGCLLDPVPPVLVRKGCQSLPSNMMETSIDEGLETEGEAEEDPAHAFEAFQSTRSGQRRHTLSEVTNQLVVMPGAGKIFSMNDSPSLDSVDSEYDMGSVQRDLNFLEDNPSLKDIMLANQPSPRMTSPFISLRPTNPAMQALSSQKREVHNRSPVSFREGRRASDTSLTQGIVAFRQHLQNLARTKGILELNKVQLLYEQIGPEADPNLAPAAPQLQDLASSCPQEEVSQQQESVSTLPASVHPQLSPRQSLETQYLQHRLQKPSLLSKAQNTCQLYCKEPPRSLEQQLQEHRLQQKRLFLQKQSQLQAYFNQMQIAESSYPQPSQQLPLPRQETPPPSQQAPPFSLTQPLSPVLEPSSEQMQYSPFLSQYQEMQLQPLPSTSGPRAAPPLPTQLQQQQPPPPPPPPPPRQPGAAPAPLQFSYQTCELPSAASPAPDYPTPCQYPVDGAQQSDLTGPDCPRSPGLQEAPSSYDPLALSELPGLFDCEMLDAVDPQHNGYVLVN

On to `NS(=O)(=O)c1cccc(Nc2cc(-c3ccc(F)cc3)n[nH]2)c1`, for which the inhibition – broadly, the change of the read-out against control, counted positive when it falls – worked out at 1.85% in assay [1]; 2.44% in [2]; 5.79% in [3]; 1.15% in assay [4]; 2.81% in [5]; 7.9% in assay [6]. In addition, the inhibition in [7] was found to be 33.8%; in assay [8], 11.7%; in assay [9], 37.9%; in [10], 2.64%; in assay [11], 15.2%; in [12], 4.49%. Further, the inhibition in assay [13] was 6.59%; in [14], 3.05%; in [15], 2.38%; in assay [16] it was -3.61%; in [17] it was 3.36%; in [18], 2.11%. The inhibition was 3.54% in assay [19] and 1.72% in [20].

`O=S(=O)(CCOCc1ccc(-c2ccc3ncnc(Nc4ccc(OCc5cccc(F)c5)c(Cl)c4)c3c2)o1)c1ccccc1`: the inhibition in [1] turned out to be 2.24%; in assay [2] it was 0.82%; in [3] it was 2.26%; in assay [4] it was 0.61%; in [5], 0.15%; in assay [6], 3.79%. Besides, the inhibition was 5.54% in assay [7]; 0.88% in assay [8]; 1.15% in [9]; 0.12% in [10]; 2.8% in assay [11]; 2.84% in assay [12]. Moreover, the inhibition in [13] is 3.29%; in assay [14], 0.64%; in assay [15], 1.88%; in assay [16] it was -0.6%; in assay [17] it was -0.08%; in assay [18], 0.56%. The figures for the inhibition in [19] and in assay [20] were 1.02% and 0.09%, respectively.

`Nc1nccc(C#Cc2cncnc2Nc2ccc(OCc3cccc(F)c3)c(Cl)c2)n1`: the inhibition was 1.29% in assay [1]; -0.87% in assay [2]; -1.09% in assay [3]; 0.74% in assay [4]; -0.01% in assay [5]; 5.03% in assay [6]. Also, the inhibition in assay [7] stood at 6.42%; in assay [8] it was 5.11%; in [9], 8.28%; in [10], 4.36%; in [11], 9.39%; in [12] it was 2.97%. Moreover, the inhibition in assay [13] was 1.86%; in [14], 1.69%; in assay [15], -1.18%; in [16] it was 4.12%; in assay [17] it was 5.01%; in [18], 3.44%. The values for the inhibition in [19] and in assay [20] were 4.16% and 2.25%, respectively.

Regarding `CS(=O)(=O)CCNCc1nc(-c2ccc3ncnc(Nc4ccc(OCc5cccc(C(F)(F)F)c5)cc4)c3c2)cs1`, the inhibition in assay [1] was -0.33%; in [2] it was -0.43%; in assay [3], 0.97%; in assay [4], 1.44%; in assay [5] it was -0.14%; in assay [6], 4.28%. Besides, the inhibition in assay [7] amounted to 0.42%; in assay [8] it was 1.04%; in [9], 2.49%; in assay [10], 2.22%; in assay [11], 0.57%; in assay [12] it was 2.83%. Further, the inhibition is 2.19% in assay [13]; 0.45% in assay [14]; 0.58% in assay [15]; 0.49% in assay [16]; 4.64% in [17]; 1.2% in [18]. The inhibition in assay [19] is 2.03%; in assay [20], 0.96%.

In the case of `Nc1ccc(C#Cc2cncnc2Nc2ccc(OCc3cccc(F)c3)c(Cl)c2)cc1`, the inhibition was 0.51% in assay [1]; -0.08% in assay [2]; 1.14% in [3]; 1.7% in [4]; 0.75% in assay [5]; 5.15% in assay [6]. Also, the inhibition in assay [7] was 2.18%; in assay [8], -0.99%; in assay [9] it was 5.08%; in assay [10], 2.5%; in assay [11], 3.55%; in assay [12] it was 2.73%. The inhibition is 2.62% in assay [13]; 1.11% in [14]; 0.95% in assay [15]; 3.47% in assay [16]; 2.49% in assay [17]; 2.52% in [18]. The inhibition in assay [19] stood at 2.66%; in [20], 1.58%.

Take `N#Cc1c(NC(=O)c2ccccc2F)sc2c1CCCC2`: the inhibition in [1] is 0.56%; in [2], 0.44%; in [3], 2.71%; in assay [4] it was -0.42%; in [5], -0.7%; in [6], 0.64%. Also, the inhibition in [7] is 2.74%; in [8], -2.07%; in assay [9] it was -0.94%; in assay [10], -1.61%; in assay [11], -0.25%; in assay [12], 0.47%. Also, the inhibition in [13] was 0.66%; in assay [14], 0.05%; in [15] it was 0.04%; in [16], -1.71%; in [17], -1.69%; in [18], -1.23%. The inhibition in assay [19] was -0.65%; in assay [20], -1.34%.

As for `Cc1nc(-c2ccccc2)n2nc(NCCCN3CCOCC3)ncc12`, the inhibition in assay [1] is 0.05%; in [2], -0.2%; in [3] it was 1.5%; in assay [4] it was 0.74%; in assay [5], 0.74%; in [6], 3.53%. Besides, the inhibition in [7] is 5.24%; in assay [8], -0.49%; in assay [9], 4.81%; in assay [10] it was 1.18%; in assay [11] it was 6.52%; in assay [12], 0.26%. Further, the inhibition in [13] worked out at 3.44%; in [14], 0.32%; in [15] it was 0.77%; in [16], 1.74%; in [17], 8.04%; in assay [18], 2.06%. The inhibition is 2.66% in assay [19] and 2.09% in assay [20].
